The subject of test [1] is thyroid hormone receptor (rat, GH3 cells). The experiment in a line: qHTS assay to identify small molecule agonists of the thyroid receptor (TR) signaling pathway (AID 743066). Background: In qHTS, concentration-response curves come from the screen itself.
Test [2] concerns the target Estrogen receptor (Homo sapiens) (UniProt P03372). Put plainly: qHTS assay to identify small molecule antagonists of the estrogen receptor alpha (ER-alpha) signaling pathway (AID 743069; active = well fitted curve in the direction sought with a large enough effect in the signal ratio in the repeat runs, not every such curve was filed as active; inconclusive = weak or mixed curves, or effect the other way; inactive = no such curve, though single readings can be large or run the other way; the % refers to the signal ratio). In short, it runs like this: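 Reporter cells (ER-alpha-bla, HEK293 background) are conditioned overnight in stripped-serum medium (2% charcoal-stripped FBS). Compound and 17beta-estradiol exposure runs 18 hr at 37C, 5% CO2.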

Test [3] in a line: qHTS assay to identify small molecule antagonists of the estrogen receptor alpha (ER-alpha) signaling pathway - cell viability counter screen (AID 743074).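 Note: HEK293 cells carrying ER-alpha-UAS-bla reporter stimulated with 17beta-estradiol; nearly all actives have a fitted effect of over 45% in size.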
Test [4] deals with Estrogen receptor (Homo sapiens) (UniProt P03372). The experiment in a line: qHTS assay to identify small molecule agonists of the estrogen receptor alpha (ER-alpha) signaling pathway (AID 743075).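 Note: HEK293 GripTite cells with ER-alpha and UAS-driven beta-lactamase reporter.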 Note: potency is the fitted concentration of half-maximal effect.
The target is the same in test [5]. The experiment in a line: qHTS assay to identify small molecule agonists of the estrogen receptor alpha (ER-alpha) signaling pathway using the BG1 cell line (AID 743079; active = well fitted curve in the direction sought with a large enough effect in the repeat runs; inconclusive = weak or mixed curves; inactive = no such curve, though single readings can be large; an effect the other way counts as inactive or inconclusive; note: nearly all actives have a fitted effect of over 20% in size; note: potency is the fitted concentration of half-maximal effect). To be noted: BG1Luc4E2 cells, ERE-luciferase agonist, 22 h; activation: at 70.3 µM (top of the series).
A short description of test [6]: qHTS assay to identify small molecule antagonists of the estrogen receptor alpha (ER-alpha) signaling pathway using the BG1 cell line (AID 743080).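 Note: BG1 cells stimulated with 17beta-estradiol alongside compound; nearly all actives have a fitted effect of over 25% in size.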 In short, it runs like this:
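Quantitative HTS on the Tox21 10K library: BG1 cells with endogenous ER-alpha and ERE-luciferase reporter, 17beta-estradiol stimulation, 21.5 h compound exposure, luminescence endpoint with parallel fluorescence cytotoxicity counter-read.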

Test [7] in a line: qHTS assay to identify small molecule antagonists of the estrogen receptor alpha (ER-alpha) signaling pathway using the BG1 cell line - cell viability counter screen (AID 743081; active = well fitted curve in the direction sought with a large enough effect in the repeat runs; inconclusive = weak or mixed curves; inactive = no such curve, though single readings can be large; an effect the other way counts as inactive or inconclusive;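 note: compound given together with 17beta-estradiol as the ER stimulus; nearly all actives have a fitted effect of over 45% in size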).
A further test concerns the target Aromatase (Homo sapiens) (UniProt P11511). Put plainly: qHTS assay to identify aromatase inhibitors (AID 743083; active = well fitted curve in the direction sought with a large enough effect in the repeat runs; inconclusive = weak or mixed curves; inactive = no such curve, though single readings can be large; an effect the other way counts as inactive or inconclusive; note: nearly all actives have a fitted effect of over 55% in size).
Test [8] in a line: qHTS assay to identify small molecule antagonists of the thyroid receptor (TR) signaling pathway (AID 743065; active = well fitted curve in the direction sought with a large enough effect in the repeat runs; inconclusive = weak or mixed curves; inactive = no such curve, though single readings can be large; an effect the other way counts as inactive or inconclusive; note: nearly all actives have a fitted effect of over 55% in size; note: potency is the fitted concentration of half-maximal effect). The gist of the method:
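GH3.TRE-Luc rat pituitary cells (two TREs driving luciferase) were dosed with compound, then stimulated with 1 nM T3 (final) for 23.5 h at 37 C. ONE-Glo luminescence was the read-out, with CellTiter-Fluor fluorescence as the cytotoxicity counter-screen.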

Active and inactive are the calls of the source. Unless noted, calls come from the whole dose curve.
% is set by controls: 0 for no effect and ±100 for the full control effect.

Estrogen receptor (Homo sapiens), sequence (P03372 whole entry, looked up): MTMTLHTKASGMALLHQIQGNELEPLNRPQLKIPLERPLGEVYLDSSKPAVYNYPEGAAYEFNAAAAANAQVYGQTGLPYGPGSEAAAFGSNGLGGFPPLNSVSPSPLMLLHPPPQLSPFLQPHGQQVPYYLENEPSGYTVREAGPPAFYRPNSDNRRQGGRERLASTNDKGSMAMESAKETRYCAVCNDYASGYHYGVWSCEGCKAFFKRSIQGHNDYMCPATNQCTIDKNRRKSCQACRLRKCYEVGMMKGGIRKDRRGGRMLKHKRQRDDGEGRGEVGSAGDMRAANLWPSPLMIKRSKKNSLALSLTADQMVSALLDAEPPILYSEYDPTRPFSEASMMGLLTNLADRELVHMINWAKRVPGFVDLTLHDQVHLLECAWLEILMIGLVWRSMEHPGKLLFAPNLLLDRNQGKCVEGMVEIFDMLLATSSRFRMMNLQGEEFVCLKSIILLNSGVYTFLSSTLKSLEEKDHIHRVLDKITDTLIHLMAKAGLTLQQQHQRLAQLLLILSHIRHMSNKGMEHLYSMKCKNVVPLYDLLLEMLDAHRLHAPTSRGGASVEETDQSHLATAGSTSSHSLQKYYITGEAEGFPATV
Aromatase (Homo sapiens), sequence (P11511 whole entry, looked up): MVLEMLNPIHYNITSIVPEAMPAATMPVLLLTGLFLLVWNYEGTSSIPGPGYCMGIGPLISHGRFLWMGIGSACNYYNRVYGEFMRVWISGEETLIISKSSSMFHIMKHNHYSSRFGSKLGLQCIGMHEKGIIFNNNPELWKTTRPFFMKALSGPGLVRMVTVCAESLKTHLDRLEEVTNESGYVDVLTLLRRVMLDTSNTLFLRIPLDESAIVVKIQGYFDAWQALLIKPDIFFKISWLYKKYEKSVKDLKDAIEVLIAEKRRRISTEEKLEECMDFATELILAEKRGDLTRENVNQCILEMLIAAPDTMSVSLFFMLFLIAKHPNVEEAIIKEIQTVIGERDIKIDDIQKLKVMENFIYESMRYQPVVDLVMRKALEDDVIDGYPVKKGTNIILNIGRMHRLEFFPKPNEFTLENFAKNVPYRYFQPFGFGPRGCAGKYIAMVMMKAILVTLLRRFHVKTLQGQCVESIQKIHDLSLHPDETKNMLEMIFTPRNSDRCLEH

As for `O=C(OC[C@H]1O[C@](O)(COC(=O)c2cccnc2)[C@@H](OC(=O)c2cccnc2)[C@@H]1OC(=O)c1cccnc1)c1cccnc1`, the Potency entry in [1], in [2], in [3], in [4], in [5] and in [6] was “inactive” each time. Moreover, the Potency entry (in [7]; in the test with Aromatase (Homo sapiens)) was “inactive” in each case.
For the compound `CS(=O)(=O)c1ccc(C2=C(c3ccccc3)C(=O)OC2)cc1`, the Potency entry (in test [8]; in [1]; in [3]; in [7]; with Aromatase (Homo sapiens)) was “inactive” each time.
For the compound `CCCCCCC(=O)O[C@H]1CC[C@H]2[C@@H]3CCc4cc(O)ccc4[C@H]3CC[C@]12C`, the results for the Potency in test [8] and in test [4] were 21100 nM (active) and 0.7 nM [inconclusive] (active), respectively. For the same compound, the activation in [5] was 66.1% (active). Besides, the Potency result (in test [7]; in the test with Aromatase (Homo sapiens)) was “inactive” in each case.
With `O=C(CCCN1CCC(n2c(=S)[nH]c3ccccc32)CC1)c1ccc(F)cc1`, in [8], the Potency was 26600 nM (active). Besides, the Potency entry in test [3] and in [4] was “inactive” each time.
For the compound `CN1c2cc(O)c(N=NC(N)=O)cc2CC1S(=O)(=O)O` (configuration not stated), the Potency result (in test [8]; in test [1]; in [3]; in [7]; with Aromatase (Homo sapiens)) was “inactive” in each case.
For the compound `O=C(Nc1ccc(/C=C/c2ccc(NC(=O)c3cc(S(=O)(=O)O)c4cccnc4c3O)cc2S(=O)(=O)O)c(S(=O)(=O)O)c1)c1cc(S(=O)(=O)O)c2cccnc2c1O`, the Potency result in test [1], in test [2], in test [3], in test [4], in [5] and in test [6] was “inactive” each time. In addition, the Potency result (in [7]; with Aromatase (Homo sapiens)) was “inactive” in each case.
On to `CC(CCc1ccc(O)cc1)NCC(O)c1ccc(O)cc1` (configuration not stated), for which the Potency entry (in test [8]; in test [1]; in test [3]; in test [7]; with Aromatase (Homo sapiens)) was “inactive” in each case.
For `CC(CN1c2ccccc2Sc2cccnc21)N(C)C` (configuration not stated), the Potency entry in test [1], in [2], in test [3], in test [5], in [6] and in test [7] was “inactive” throughout. Also, in the test with Aromatase (Homo sapiens), the Potency result was “inactive”.
Regarding `c1ccc2cc(C3=NCCN3)ccc2c1`, the Potency result in test [1], in [2], in test [3], in test [4], in [5] and in test [7] was “inactive” each time. Also, in the test with Aromatase (Homo sapiens), the Potency entry is “inactive”.
On to `CCC(CN)CC(C)CCNCC(O)CNCC(C)CC(CC)CN` (configuration not stated), for which the Potency result in test [2], in [3], in test [4], in test [5], in test [6] and in test [7] was “inactive” throughout. Also, in the test with Aromatase (Homo sapiens), the Potency entry is “inactive”.
Consider `C=Cc1c(C)c2cc3nc(cc4[nH]c(cc5nc(cc1[nH]2)C(C)=C5CCC(=O)OC)c(CCC(=O)O)c4C)[C@@]1(C)C3=CC=C(C(=O)OC)[C@H]1C(=O)OC`, for which the Potency result (in [1]; in test [3]; in test [4]; in test [5]; in [6]; with Aromatase (Homo sapiens)) was “inactive” throughout.
`C#C[C@]1(O)CC[C@H]2[C@@H]3CCC4=CCCC[C@@H]4[C@H]3C(=C)C[C@@]21CC`: the Potency entry (in test [2]; in [3]; in [6]; in [7]; in the test with Aromatase (Homo sapiens)) was “inactive” each time. Further, the Potency in test [4] is 2390 nM [inconclusive] (active); in [5], 1880 nM (active).
Turning to `CC[C@@H]1/C=C(\C)C[C@H](C)C[C@H](OC)[C@H]2O[C@@](O)(C(=O)C(=O)N3CCCC[C@H]3C(=O)O[C@H](/C(C)=C/[C@@H]3CC[C@@H](Cl)[C@H](OC)C3)[C@H](C)[C@@H](O)CC1=O)[C@H](C)C[C@@H]2OC`, the Potency result (in [1]; in [3]; in test [7]; with Aromatase (Homo sapiens)) was “inactive” each time.
Consider `CNCC(O)c1ccc(OC(=O)C(C)(C)C)c(OC(=O)C(C)(C)C)c1` (configuration not stated), for which the Potency entry in [1], in [2], in [3], in test [4], in [5] and in test [6] was “inactive” in each case. Further, the Potency result with Aromatase (Homo sapiens) was “inactive”.
Regarding `C[C@@H]1C[C@H]2C3C[C@H](F)C4=CC(=O)C=CC4(C)[C@@]3(F)[C@@H](O)CC2(C)[C@@]1(O)C(=O)COC(=O)C(C)(C)C` (some centres not stated), the Potency result (in [1]; in test [3]; in test [4]; in test [5]; in [7]; with Aromatase (Homo sapiens)) was “inactive” each time.
Take `CN1CCC(OC(=O)C(Oc2ccc(Cl)cc2)Oc2ccc(Cl)cc2)CC1`: the Potency result in [1], in test [2], in test [3], in [4], in [5] and in test [6] was “inactive” each time. The Potency result (in [7]; with Aromatase (Homo sapiens)) was “inactive” in each case.
Consider `CNC(C)CCC=C(C)C` (configuration not stated), for which the Potency result (in test [1]; in [7]; with Aromatase (Homo sapiens)) was “inactive” each time.
Turning to `CCCCC/C=C\C/C=C\C/C=C\CCCCC(=O)O`, the Potency result (in test [1]; in [3]; in test [7]; with Aromatase (Homo sapiens)) was “inactive” each time.
As to `CC[N+](C)(C)Cc1ccccc1Br`, the Potency entry in [2], in test [3], in [4], in [5], in test [6] and in [7] was “inactive” each time. Further, in the test with Aromatase (Homo sapiens), the Potency result was “inactive”.

The values are drawn from PubChem BioAssay (Tox21).
